From PubChem BioAssay (NCI)
This is part of a sample that, as a whole, favours compounds with a hit. Of some 83,000 tested, about 20% had one in any assay.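 A percent growth of 40 corresponds to 60% growth inhibition; 0 means no net growth; -100 means all cells died. Active threshold: below 10.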 Unmarked numbers belong to inactive results. Calls of active or inactive are those of the source.

How the values were obtained:
Assay in all cases: NCI-60 one-dose screen, 48 h (100 = growth as untreated, 0 = no growth, -100 = all killed)
Conditions in all cases: 10 µM unless noted
[1] = system: NCI-H23 lung
[2] = system: NCI-H226 lung
[3] = system: NCI-H322M lung
[4] = system: HOP-62 NSCLC
[5] = system: NCI-H460 lung
[6] = system: HOP-92 NSCLC
[7] = system: NCI-H522 lung
[8] = system: A549/ATCC NSCLC
[9] = system: 786-0 renal
[10] = system: COLO 205 colon

Cc1ccc(Cc2c(C=O)nc(N)[nH]c2=O)c2ccccc12
growth [1]: 97.7%
growth [2]: 98.6%
growth [3]: 119%
growth [4]: 96.2%
growth [5]: 109%
growth [6]: 91.9%
growth [7]: 118%
growth [8]: 86.6%
growth [9]: 89.8%
growth [10]: 95.5%

C=C[C@@H]1C[C@@H]2Cc3c(C)cc(C)cc3N1O2
growth [1]: 95%
growth [2]: 95.5%
growth [3]: 91.9%
growth [4]: 91.2%
growth [5]: 99.8%
growth [6]: 45.6%
growth [7]: 99.2%
growth [8]: 95.1%
growth [9]: 105%
growth [10]: 100%

Fc1ccc(Nc2ncnc3ccc(-c4cnc5[nH]ccc5c4)cc23)cc1Cl
growth [1]: 36.1%
growth [2]: 4.94% (active)
growth [3]: 19.2%
growth [4]: 29.1%
growth [5]: -58.9% (active)
growth [6]: -5.43% (active)
growth [7]: -33.3% (active)
growth [8]: -50.1% (active)
growth [9]: -44.1% (active)
growth [10]: 11%

COc1ccc(C(=O)N2NC(=O)/C(=C/c3cn(-c4ccccc4)nc3-c3ccccc3)N=C2c2ccccc2)cc1
growth [1]: 97.3%
growth [2]: 102%
growth [3]: 97.3%
growth [4]: 115%
growth [5]: 106%
growth [6]: 100%
growth [7]: 95.9%
growth [8]: 91.6%
growth [9]: 93%
growth [10]: 120%

Cc1ccc(S(=O)(=O)/C(=C\c2ccc(Cl)cc2)C(=O)c2ccccc2)cc1
growth [1]: 102%
growth [2]: 97.9%
growth [3]: 101%
growth [4]: 104%
growth [5]: 106%
growth [6]: 94.6%
growth [7]: 96.3%
growth [8]: 106%
growth [9]: 103%
growth [10]: 102%

COc1ccc(OC)c(/C=C2\Oc3cc(OCCCN4CCCC4)ccc3C2=O)c1
growth [1]: 80.6%
growth [2]: 88.7%
growth [3]: 88.9%
growth [4]: 95.6%
growth [5]: 61.3%
growth [6]: 77.6%
growth [7]: 89.6%
growth [8]: 81.2%
growth [9]: 84.2%
growth [10]: 85.6%

COc1ccccc1CNCCCN1C(=O)c2ccc3c4c(ccc(c24)C1=O)C(=O)N(CCCNCCCCNCCCN)C3=O
growth [1]: 1.96% (active)
growth [2]: -59.9% (active)
growth [3]: -4.96% (active)
growth [4]: -55.2% (active)
growth [5]: -30.2% (active)
growth [6]: 5.16% (active)
growth [7]: -41.7% (active)
growth [8]: -48.2% (active)
growth [9]: 3.83% (active)
growth [10]: -78.9% (active)

O=S(=O)(NCCNc1nccc(-c2c(-c3ccc(F)cc3)nc3sccn23)n1)c1ccc(F)cc1
growth [1]: 78.7%
growth [2]: 72.8%
growth [3]: 77.4%
growth [4]: 84.4%
growth [5]: 48.6%
growth [6]: 82.7%
growth [7]: 89.6%
growth [8]: 49.3%
growth [9]: 73.7%
growth [10]: 58.8%

CO[C@H]1NC(=O)N(S(=O)(=O)c2ccc(Cl)cc2)[C@@H]1OC
growth [1]: 107%
growth [2]: 131%
growth [3]: 111%
growth [4]: 93.1%
growth [5]: 110%
growth [6]: 114%
growth [7]: 105%
growth [8]: 98.2%
growth [9]: 103%
growth [10]: 108%

C[n+]1c(/C=C/c2c(O)ccc3ccccc23)ccc2ccccc21
growth [1]: 37.2%
growth [2]: 47.5%
growth [3]: 42.9%
growth [4]: 54.8%
growth [5]: 9.44% (active)
growth [6]: -10.2% (active)
growth [7]: -6.6% (active)
growth [8]: 51.3%
growth [9]: 49.2%
growth [10]: 25.3%

O=C1NN(C(=O)c2ccc(Cl)cc2)C(c2ccccc2)=N/C1=C\c1ccc(F)cc1
growth [1]: 84%
growth [2]: 92.1%
growth [3]: 89.7%
growth [4]: 99.1%
growth [5]: 94.6%
growth [6]: 83.5%
growth [7]: 96.5%
growth [8]: 87.5%
growth [9]: 76.5%
growth [10]: 109%

C=C1CCC2C(C)(CO)C(O)CCC2(C)C1CC(NCc1ccccc1)C1=CCOC1=O (stereo not given)
growth [1]: 98.9%
growth [2]: 100%
growth [3]: 103%
growth [4]: 107%
growth [5]: 102%
growth [6]: 99.8%
growth [7]: 89.9%
growth [8]: 99.9%
growth [9]: 96.3%
growth [10]: 103%

Brc1cccc(-c2cc(-c3ccc4nccnc4c3)[nH]n2)c1
growth [1]: 46.5% [25 µM]
growth [2]: 22.4% [25 µM]
growth [3]: 50.5% [25 µM]
growth [4]: 30.1% [25 µM]
growth [5]: 4.81% [25 µM] (active)
growth [6]: 55.5% [25 µM]
growth [7]: -5.69% [25 µM] (active)
growth [8]: 31.2% [25 µM]
growth [9]: 35.1% [25 µM]
growth [10]: -24.7% [25 µM] (active)

O=C(Nc1ccncc1)C(=O)c1cn(S(=O)(=O)c2ccc(Br)cc2)c2ccccc12
growth [1]: 46.9%
growth [2]: 77.8%
growth [3]: 97.1%
growth [4]: 44.7%
growth [5]: 68.4%
growth [6]: 48.6%
growth [7]: 18.3%
growth [8]: 75.6%
growth [9]: 54.9%
growth [10]: 103%
